In article PMC10668032, “Altered binding affinity of SIX1-Q177R correlates with enhanced WNT5A and WNT pathway effector expression in Wilms tumor”:
In all, about 33,000 sequences were measured (“e-score”: median about -0.053, highest 2% from about 0.38 on). This excerpt belongs to a sample that is enriched for the highest values.

target: T1, SIX1 homeodomain (reference allele) (human, UniProt Q15475 108-198); assay: universal protein binding microarray; Universal all-10-mer PBM (8x60K, AMADID 030236), 300 nM GST-tagged protein, Alexa Fluor 488 anti-GST; buffer, salt, pH and temperature not stated (as in Berger); high values mean tight binding; conditions: protein: ivt; tags: N-terminal GST; dsDNA, one strand shown
T1 sequence: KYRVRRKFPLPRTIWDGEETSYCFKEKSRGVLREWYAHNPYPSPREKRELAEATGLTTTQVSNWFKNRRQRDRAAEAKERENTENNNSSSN
Procedure, shortened: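 After in vitro transcription/translation, GST-tagged homeodomains were quantified against a recombinant GST standard curve by anti-GST western blot. They were then placed in duplicate at 300 nM final concentration on universal 'all 10-mer' protein binding microarrays of 8×60K format.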

Sequence | binding signal [E-score]
GATATCAA | 0.453 ± 0.0358
ATCACGAC | 0.18 ± 0.0119
ATACAGCA | 0.221 ± 0.0273
TATTCTCA | 0.19 ± 0.0783
AATATCGT | 0.309 ± 0.0634
CATATCCG | 0.426 ± 0.0135
CCTATCAA | 0.288 ± 0.0228
GATCCTGC | 0.353 ± 0.0135
AATACCTC | 0.331 ± 0.0598
ATATGGAC | 0.173 ± 0.0129
GTATATGA | 0.225 ± 0.0139
TATGCATA | 0.202 ± 0.0575
AGTTGTAT | 0.215 ± 0.0407
AAGATGAT | 0.156 ± 0.09
TACCCGCA | 0.161 ± 0.0756
ACCTGCTA | 0.2283 ± 0.000693
AGTAGATC | 0.321 ± 0.0238
CGTATAGA | 0.28 ± 0.00298
AAGAATAC | 0.214 ± 0.0706
GAATCCCA | 0.165 ± 0.0648
GATATCGA | 0.42 ± 0.0378
AAACCGAT | 0.184 ± 0.013
CCATATAC | 0.29 ± 0.00643
GATCGTAA | 0.216 ± 0.0203

Sequence | binding signal [E-score]
ATCCTTTC | 0.212 ± 0.0474
CTAGATAC | 0.349 ± 0.00583
AGTCATAT | 0.257 ± 0.0554
GGTGATGA | 0.191 ± 0.0354
GAGTGATA | 0.447 ± 0.0268
ACTAATCC | 0.228 ± 0.027
AACGATAT | 0.408 ± 0.0444
CGGAGATA | 0.314 ± 0.0255
GACGATAC | 0.453 ± 0.00476
CCAAGATA | 0.229 ± 0.0485
ATCATAAT | 0.229 ± 0.0622
TGGTATAA | 0.287 ± 0.0507
CATATGCC | 0.162 ± 0.0394
CGGTGATC | 0.351 ± 0.0309
CCATCCGA | 0.218 ± 0.0511
AAAGTATC | 0.413 ± 0.0634
AGATGGAT | 0.328 ± 0.00364
CGATGATA | 0.445 ± 0.0281
ACGATCCT | 0.347 ± 0.0269
GCCAGATA | 0.213 ± 0.0509
ATCACTTG | 0.29 ± 0.0319
ATTGGATA | 0.297 ± 0.05
ATCCCGAG | 0.257 ± 0.025
AGACGGTA | 0.196 ± 0.0243

Sequence | binding signal [E-score]
GGATCGTA | 0.383 ± 0.00451
CTGTATAC | 0.338 ± 0.0175
CGTGGATA | 0.362 ± 0.0371
CTATCGCA | 0.186 ± 0.0165
ATCGATCA | 0.17 ± 0.0323
CCATATGC | 0.159 ± 0.0297
ATCGGTTG | 0.238 ± 0.008
ATGACACC | 0.4711 ± 0.00199
GTGAGATA | 0.388 ± 0.0283
CATAGATC | 0.249
TACTCACA | 0.165 ± 0.0208
CCGATATC | 0.457 ± 0.0156
TATAAATA | 0.16 ± 0.095
AACCGATC | 0.335 ± 0.00772
ATTGGATC | 0.365 ± 0.0365
CAACACCA | 0.282 ± 0.0199
ATGGTCTC | 0.153 ± 0.0473
GTATAAAA | 0.246 ± 0.0491
CCGGTAAA | 0.157 ± 0.034
CCCGTCTA | 0.159 ± 0.00699
CACACCGC | 0.164 ± 0.108
AAGGTGTC | 0.373 ± 0.0231
CGATGACA | 0.18 ± 0.00711
GAGTGAGA | 0.234 ± 0.0134

Sequence | binding signal [E-score]
ATGATATG | 0.472 ± 0.0175
ATGGGGTA | 0.163 ± 0.0446
AAGGATCA | 0.383 ± 0.00738
ACCATACC | 0.154 ± 0.0389
CAGATATA | 0.263 ± 0.0342
GGGATAAC | 0.303 ± 0.0153
TGATGCCA | 0.152 ± 0.025
ACCACACC | 0.174 ± 0.038
TATCCCCA | 0.35 ± 0.00527
TGATCACA | 0.254 ± 0.0125
AGGGATAT | 0.45 ± 0.0188
ACATACCC | 0.194 ± 0.0165
AGGGGTAC | 0.178 ± 0.0933
CCAGATCA | 0.39 ± 0.0106
GAAGATAC | 0.354 ± 0.0356
CACACCAG | 0.156 ± 0.0892
CCCATATA | 0.309 ± 0.0133
GTGTGATA | 0.411 ± 0.0318
GCATATAC | 0.227 ± 0.0131
TAGTGTCA | 0.245 ± 0.0279
CTATCCTC | 0.282 ± 0.0379
GTCGGATA | 0.407 ± 0.00687
